From paper PMC7862700, “An all-to-all approach to the identification of sequence-specific readers for epigenetic DNA modifications on cytosine”

Tests used:
Experiment in all cases: DAPPL (digital affinity profiling via proximity ligation, sequencing); 10 mM Tris-HCl pH 7.5, 50 mM NaCl, 1 mM DTT, 4% glycerol, room temperature, 30 min; GST-TFs on glutathione beads, 16-mer random dsDNA library, 0.1% formaldehyde crosslink after washing; high values mean tight binding
Conditions in all cases: protein: recombinant; tags: N-terminal GST; dsDNA, one strand shown
[1] = biological target: T1, ERF (Homo sapiens, UniProt P50548 1-548)
T1 sequence: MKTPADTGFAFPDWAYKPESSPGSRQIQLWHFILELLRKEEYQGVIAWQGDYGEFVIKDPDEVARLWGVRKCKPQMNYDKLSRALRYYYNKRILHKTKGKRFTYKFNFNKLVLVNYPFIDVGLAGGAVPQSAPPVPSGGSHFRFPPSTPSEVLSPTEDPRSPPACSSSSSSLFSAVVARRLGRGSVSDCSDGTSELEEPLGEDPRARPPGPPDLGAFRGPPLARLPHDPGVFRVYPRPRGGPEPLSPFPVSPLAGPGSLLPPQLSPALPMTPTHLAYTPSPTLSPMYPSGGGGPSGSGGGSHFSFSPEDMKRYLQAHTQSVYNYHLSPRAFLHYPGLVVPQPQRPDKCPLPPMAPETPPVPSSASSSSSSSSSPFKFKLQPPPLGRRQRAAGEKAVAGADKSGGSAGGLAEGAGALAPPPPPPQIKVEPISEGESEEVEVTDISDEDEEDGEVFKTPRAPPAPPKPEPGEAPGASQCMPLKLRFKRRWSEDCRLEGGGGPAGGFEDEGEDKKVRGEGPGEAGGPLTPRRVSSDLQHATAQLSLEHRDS
How it was run: (§1)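 Yeast served to express human transcription factors as GST fusions, which were then captured on glutathione beads and labelled with DNA barcodes. Pooled with a tag-only sample, they were incubated with 200 nmole of a 16-mer random double-stranded DNA library for 30 min at room temperature in Tris/NaCl/DTT/glycerol buffer, washed, crosslinked with 0.1% formaldehyde, ligated by proximity, amplified by PCR and sequenced. Dividing each hexamer's read frequency for a factor by its frequency for the tag-only sample gives the binding signal.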

[2] = biological target: T2, ETV3L (Homo sapiens, UniProt Q6ZN32 1-361)
T2 sequence: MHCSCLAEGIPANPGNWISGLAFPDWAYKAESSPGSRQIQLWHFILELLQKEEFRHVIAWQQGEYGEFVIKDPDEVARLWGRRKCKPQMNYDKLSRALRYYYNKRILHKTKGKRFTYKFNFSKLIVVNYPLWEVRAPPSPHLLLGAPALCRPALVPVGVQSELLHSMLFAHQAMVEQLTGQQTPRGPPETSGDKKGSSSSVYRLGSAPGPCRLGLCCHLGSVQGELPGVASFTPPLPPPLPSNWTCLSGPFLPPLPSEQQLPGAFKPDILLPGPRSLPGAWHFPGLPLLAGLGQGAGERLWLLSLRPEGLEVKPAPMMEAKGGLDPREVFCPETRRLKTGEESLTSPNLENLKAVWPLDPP
How it was run: as §1

[3] = biological target: T3, ETS2 (Homo sapiens, UniProt P15036 1-469)
T3 sequence: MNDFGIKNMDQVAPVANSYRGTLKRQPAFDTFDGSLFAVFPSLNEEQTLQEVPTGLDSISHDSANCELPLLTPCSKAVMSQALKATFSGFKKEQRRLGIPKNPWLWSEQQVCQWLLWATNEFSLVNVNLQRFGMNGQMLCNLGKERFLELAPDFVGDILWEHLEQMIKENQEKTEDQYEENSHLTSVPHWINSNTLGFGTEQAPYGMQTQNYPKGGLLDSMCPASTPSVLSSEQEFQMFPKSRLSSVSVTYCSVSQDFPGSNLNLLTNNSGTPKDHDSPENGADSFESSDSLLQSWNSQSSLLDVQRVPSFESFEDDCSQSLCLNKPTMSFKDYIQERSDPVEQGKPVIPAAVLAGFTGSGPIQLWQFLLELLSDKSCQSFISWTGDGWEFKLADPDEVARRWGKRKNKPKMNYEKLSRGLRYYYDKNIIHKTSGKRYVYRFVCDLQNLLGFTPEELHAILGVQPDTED
How it was run: as §1

[4] = biological target: T4, SPDEF (Homo sapiens, UniProt O95238 1-335)
T4 sequence: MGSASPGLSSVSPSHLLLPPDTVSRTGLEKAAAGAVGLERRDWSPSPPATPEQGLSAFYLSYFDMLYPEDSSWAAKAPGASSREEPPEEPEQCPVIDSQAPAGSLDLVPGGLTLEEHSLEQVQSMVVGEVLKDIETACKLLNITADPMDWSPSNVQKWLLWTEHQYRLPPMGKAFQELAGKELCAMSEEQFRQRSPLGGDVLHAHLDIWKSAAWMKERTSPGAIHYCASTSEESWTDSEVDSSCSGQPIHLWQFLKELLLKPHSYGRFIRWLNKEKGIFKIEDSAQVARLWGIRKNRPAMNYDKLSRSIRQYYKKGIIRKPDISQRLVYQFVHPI
How it was run: as §1

[5] = biological target: T5, ETV7 (Homo sapiens, UniProt Q9Y603 1-341)
T5 sequence: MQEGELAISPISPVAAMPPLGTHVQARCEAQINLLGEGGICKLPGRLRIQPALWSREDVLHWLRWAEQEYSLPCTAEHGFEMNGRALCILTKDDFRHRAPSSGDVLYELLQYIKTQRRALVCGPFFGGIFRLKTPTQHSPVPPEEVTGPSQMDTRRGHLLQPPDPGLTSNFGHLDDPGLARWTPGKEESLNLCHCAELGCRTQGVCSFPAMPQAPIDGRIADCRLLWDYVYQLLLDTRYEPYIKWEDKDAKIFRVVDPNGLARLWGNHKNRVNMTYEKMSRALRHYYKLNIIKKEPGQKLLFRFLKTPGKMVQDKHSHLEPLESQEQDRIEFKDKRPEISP
How it was run: as §1

[6] = biological target: T6, ELF5 (Homo sapiens, UniProt Q9UKW6-2 1-255)
T6 sequence: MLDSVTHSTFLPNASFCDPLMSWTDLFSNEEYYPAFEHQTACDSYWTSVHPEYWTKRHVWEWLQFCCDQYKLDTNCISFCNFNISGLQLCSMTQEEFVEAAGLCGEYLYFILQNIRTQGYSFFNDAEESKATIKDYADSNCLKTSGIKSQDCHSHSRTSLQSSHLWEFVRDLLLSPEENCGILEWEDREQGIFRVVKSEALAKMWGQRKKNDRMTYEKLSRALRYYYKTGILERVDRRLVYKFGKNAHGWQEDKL
How it was run: as §1

[7] = biological target: T7, ETV3 (Homo sapiens, UniProt P41162-2 1-143)
T7 sequence: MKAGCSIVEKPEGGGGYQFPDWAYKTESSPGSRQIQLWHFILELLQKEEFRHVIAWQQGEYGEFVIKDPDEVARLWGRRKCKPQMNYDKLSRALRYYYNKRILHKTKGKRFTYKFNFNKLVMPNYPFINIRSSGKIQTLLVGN
How it was run: as §1

[8] = biological target: ETV6 (Homo sapiens, UniProt P41212 1-452)
How it was run: as §1

ETV6, sequence (P41212 whole entry): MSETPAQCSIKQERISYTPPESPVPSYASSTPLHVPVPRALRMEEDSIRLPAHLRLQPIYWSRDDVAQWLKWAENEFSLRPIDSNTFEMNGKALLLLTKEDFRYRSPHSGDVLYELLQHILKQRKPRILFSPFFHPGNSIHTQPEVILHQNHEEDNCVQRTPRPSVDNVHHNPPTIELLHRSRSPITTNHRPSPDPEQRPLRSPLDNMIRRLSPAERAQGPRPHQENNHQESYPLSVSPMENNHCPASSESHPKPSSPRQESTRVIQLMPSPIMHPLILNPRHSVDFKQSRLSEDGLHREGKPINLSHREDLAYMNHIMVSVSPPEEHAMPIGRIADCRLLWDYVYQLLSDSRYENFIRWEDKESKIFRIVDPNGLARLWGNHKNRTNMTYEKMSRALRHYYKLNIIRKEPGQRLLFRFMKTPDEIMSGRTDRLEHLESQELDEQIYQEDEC

## AAATGG
[1]
  binding signal: 1.49 fold enrichment (6-mer frequency, TF over GST control)
[2]
  binding signal: 1.54 fold enrichment (6-mer frequency, TF over GST control)
[3]
  binding signal: 1.54 fold enrichment (6-mer frequency, TF over GST control)
[4]
  binding signal: 1.41 fold enrichment (6-mer frequency, TF over GST control)
[5]
  binding signal: 1.38 fold enrichment (6-mer frequency, TF over GST control)
[6]
  binding signal: 1.52 fold enrichment (6-mer frequency, TF over GST control)
[7]
  binding signal: 1.5 fold enrichment (6-mer frequency, TF over GST control)
[8]
  binding signal: 1.47 fold enrichment (6-mer frequency, TF over GST control)

## TTGATT
[1]
  binding signal: 1.31 fold enrichment (6-mer frequency, TF over GST control)
[2]
  binding signal: 1.25 fold enrichment (6-mer frequency, TF over GST control)
[3]
  binding signal: 1.22 fold enrichment (6-mer frequency, TF over GST control)
[4]
  binding signal: 1.15 fold enrichment (6-mer frequency, TF over GST control)
[5]
  binding signal: 1.28 fold enrichment (6-mer frequency, TF over GST control)
[6]
  binding signal: 1.16 fold enrichment (6-mer frequency, TF over GST control)
[7]
  binding signal: 1.3 fold enrichment (6-mer frequency, TF over GST control)
[8]
  binding signal: 1.18 fold enrichment (6-mer frequency, TF over GST control)

## TGACGC
[1]
  binding signal: 1.34 fold enrichment (6-mer frequency, TF over GST control)
[2]
  binding signal: 1.24 fold enrichment (6-mer frequency, TF over GST control)
[3]
  binding signal: 1.12 fold enrichment (6-mer frequency, TF over GST control)
[4]
  binding signal: 1.13 fold enrichment (6-mer frequency, TF over GST control)
[5]
  binding signal: 1.13 fold enrichment (6-mer frequency, TF over GST control)
[6]
  binding signal: 1.19 fold enrichment (6-mer frequency, TF over GST control)
[7]
  binding signal: 1.15 fold enrichment (6-mer frequency, TF over GST control)
[8]
  binding signal: 1.19 fold enrichment (6-mer frequency, TF over GST control)

## ATTCCC
[1]
  binding signal: 1.28 fold enrichment (6-mer frequency, TF over GST control)
[2]
  binding signal: 1.53 fold enrichment (6-mer frequency, TF over GST control)
[3]
  binding signal: 1.25 fold enrichment (6-mer frequency, TF over GST control)
[4]
  binding signal: 1.37 fold enrichment (6-mer frequency, TF over GST control)
[5]
  binding signal: 1.29 fold enrichment (6-mer frequency, TF over GST control)
[6]
  binding signal: 1.5 fold enrichment (6-mer frequency, TF over GST control)
[7]
  binding signal: 1.51 fold enrichment (6-mer frequency, TF over GST control)
[8]
  binding signal: 1.38 fold enrichment (6-mer frequency, TF over GST control)

## TTGCTC
[1]
  binding signal: 1.44 fold enrichment (6-mer frequency, TF over GST control)
[2]
  binding signal: 1.28 fold enrichment (6-mer frequency, TF over GST control)
[3]
  binding signal: 1.33 fold enrichment (6-mer frequency, TF over GST control)
[4]
  binding signal: 1.2 fold enrichment (6-mer frequency, TF over GST control)
[5]
  binding signal: 1.59 fold enrichment (6-mer frequency, TF over GST control)
[6]
  binding signal: 1.18 fold enrichment (6-mer frequency, TF over GST control)
[7]
  binding signal: 1.2 fold enrichment (6-mer frequency, TF over GST control)
[8]
  binding signal: 1.22 fold enrichment (6-mer frequency, TF over GST control)

## ACATTC
[1]
  binding signal: 1.42 fold enrichment (6-mer frequency, TF over GST control)
[2]
  binding signal: 1.3 fold enrichment (6-mer frequency, TF over GST control)
[3]
  binding signal: 1.3 fold enrichment (6-mer frequency, TF over GST control)
[4]
  binding signal: 1.27 fold enrichment (6-mer frequency, TF over GST control)
[5]
  binding signal: 1.31 fold enrichment (6-mer frequency, TF over GST control)
[6]
  binding signal: 1.36 fold enrichment (6-mer frequency, TF over GST control)
[7]
  binding signal: 1.31 fold enrichment (6-mer frequency, TF over GST control)
[8]
  binding signal: 1.4 fold enrichment (6-mer frequency, TF over GST control)

## AATCAT
[1]
  binding signal: 1.18 fold enrichment (6-mer frequency, TF over GST control)
[2]
  binding signal: 1.18 fold enrichment (6-mer frequency, TF over GST control)
[3]
  binding signal: 1.11 fold enrichment (6-mer frequency, TF over GST control)
[4]
  binding signal: 1.07 fold enrichment (6-mer frequency, TF over GST control)
[5]
  binding signal: 1.04 fold enrichment (6-mer frequency, TF over GST control)
[6]
  binding signal: 1.18 fold enrichment (6-mer frequency, TF over GST control)
[7]
  binding signal: 1.12 fold enrichment (6-mer frequency, TF over GST control)
[8]
  binding signal: 1.16 fold enrichment (6-mer frequency, TF over GST control)
